Assay results taken from the supplement of paper PMC10338343.
± gives the standard deviation.

Columns and labels:
[1] = tested on: MILI (PIWIL2) piRISC loaded with piRNA #1 (26 nt); assay: pre-steady-state target cleavage rate (min^-1); guide: piRNA #1 5'p-UGAGGUAGUAGGUUGUAUAGUAUCCA; higher = faster piRNA-guided slicing of the target; settings: auxiliary factor: 500 nM mouse GTSF1;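 note: 1 nM active piRISC with 0.1 nM target library at 33 °C single turnover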
Method in brief: (§1)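 The pre-steady-state cleavage rate was calculated from a burst-and-steady-state fit. Data came from Cleave-'n-Seq, in which […] transcribed, DNA-blocked target RNA library was mixed with 1 nM active affinity-purified piRISC carrying one synthetic guide, with or without 500 nM GTSF1 partner protein, in HEPES–potassium acetate buffer at 33 °C for 0–8 or 0–960 min. Uncleaved targets were sequenced and normalised to depth and to weakly complementary targets, three trials were pooled, and k3 was capped at 0.0001 min^-1.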

[2] = tested on: EfPiwi piRISC loaded with piRNA #1 (26 nt); assay: pre-steady-state target cleavage rate (min^-1); auxiliary factor: 500 nM Ephydatia muelleri Gtsf1; guide: piRNA #1 5'p-UGAGGUAGUAGGUUGUAUAGUAUCCA; MIWI and MILI are mouse PIWI proteins and EfPiwi is from a freshwater sponge; tags in brackets are library labels; higher = faster piRNA-guided slicing of the target
Method in brief: as §1

| Sequence | pre-steady-state target cleavage rate [1] | pre-steady-state target cleavage rate [2] |
| --- | --- | --- |
| GGAGAGGAUACUAUUCAACGUACUACCUCA | 0.0162 ± 0.0029 | 0.00415 ± 0.0012 |
| GGAGACCAUACUAUACAACCAACUACGUCA | 0.00313 ± 0.003 | 0.00504 ± 0.004 |
| GGAGAGGAUACUAUACAACCUAUUACCUCA | 0.174 ± 0.018 | 0.153 ± 0.056 |
| GGAGACGGAUACUAUACAACCUACUACCUCA | 0.234 ± 0.018 | 0.221 ± 0.062 |
| GGAGUGGAUACUAUACAACCUAGUACCUCA | 0.0508 ± 0.0096 | 0.00414 ± 0.0012 |
| GGAGACGAAACUAUACAACCUACUACCACA | 0.219 ± 0.031 | 0.00352 ± 0.0032 |
| GGAGACCAACUAUACAACCUACUACCUCA | 0.224 ± 0.021 | 0.00596 ± 0.0037 |
| GGAGACGAUACUUUACAAGCUACUACCUCA | 0.235 ± 0.015 | 0.00342 ± 0.0026 |
| GGAGACGAUACUAUACAACCUACUAGCUCA | 0.11 ± 0.019 | 0.00381 ± 0.0011 |
| GGAGAGGAUACUAUACAACCUUCUACCACA | 0.00472 ± 0.0023 | 0.00468 ± 0.0021 |
| GGAGACCACUACUAUACAACCUACUACCUCA | 0.149 ± 0.016 | 0.0313 ± 0.014 |
| GGAGACCAUACUAUUCAACGUACUACCUCA | 0.019 ± 0.0049 | 0.00247 ± 0.0019 |
| GGAGACGAUACUAUACAACCUACUAGCCUCA | 0.159 ± 0.021 | 0.00485 ± 0.002 |
| GGAGACCUAACUAUACGACCUACUACCUCA | 0.0254 ± 0.011 | 0.00758 ± 0.0045 |
| GGAGACGAUAAUAUACAACCUACUACCUCA | 0.172 ± 0.011 | 0.072 ± 0.025 |
| GGAGACCUUACUAUACAAUCUACUACCUCA | 0.127 ± 0.01 | 0.00599 ± 0.0041 |
| GGAGAGGAUACAAUACAACCUACUACCUGA | 0.0513 ± 0.0087 | 0.0036 ± 0.0016 |
| GGAGACCUUACUUUACAUCCUACUACCUCA | 0.26 ± 0.022 | 0.00417 ± 0.0035 |
| GGAGAGGAUACUAUACAUCCUACUUCCUCA | 0.0107 ± 0.0033 | 0.00317 ± 0.0017 |
| GGAGAGGUUACUAUACAACCUACUUCCUCA | 0.00348 ± 0.0029 | 0.0033 ± 0.002 |

| Sequence | pre-steady-state target cleavage rate [1] | pre-steady-state target cleavage rate [2] |
| --- | --- | --- |
| GGAGACCUAAGAAUACAACCUACUACCUCA | 0.0112 ± 0.0044 | 0.00727 ± 0.0035 |
| GGAGAGGAUACUAUACAACCAACUACCUGA | 0.00399 ± 0.0021 | 0.00332 ± 0.0017 |
| GGAGACCAUACUUAACAACCUACUACCUCA | 0.134 ± 0.018 | 0.00395 ± 0.0032 |
| GGAGUGGAUACUAUACAUGCUACUACCUCA | 0.109 ± 0.0081 | 0.00896 ± 0.0037 |
| GGAGACCAUACUAUACAACCUACUACCUCC [g2:g23:cont:t1C] | 0.187 ± 0.017 | 0.0109 ± 0.0042 |
| GGAGUGGAAUACUAUACAACCUACUACCUCA | 0.165 ± 0.0081 | 0.122 ± 0.045 |
| GGAGACCUUACCUAUACAACCUACUACCUCA | 0.0629 ± 0.016 | 0.0117 ± 0.0057 |
| GGAGACCUAUCUAUAACAACCUACUACCUCA | 0.0615 ± 0.012 | 0.00453 ± 0.0037 |
| GGAGACCUUACUGUACAACCUACUACCUCA | 0.163 ± 0.029 | 0.0146 ± 0.0073 |
| GGAGACGAUACAUUACAACCUACUACCUCA | 0.173 ± 0.015 | 0.00848 ± 0.0035 |
| GGAGAGGAUACUAUACAACCUACUAGCUCA | 0.0627 ± 0.012 | 0.00484 ± 0.0019 |
| GGAGACCUUACAAUACAUCCUACUACCUCA | 0.232 ± 0.021 | 0.00553 ± 0.004 |
| GGAGACCUUACUAUACAACCUACUACUUCA | 0.116 ± 0.016 | 0.0046 ± 0.003 |
| GGAGAGCUUACUAUACAACCUACUACCUCA | 0.132 ± 0.0097 | 0.0193 ± 0.0089 |
| GGAGACCUUACUAUACAACCUACUACCUCA [g2:g22:cont:t1A] | 0.165 ± 0.018 | 0.0238 ± 0.0084 |
| GGAGACCUAAAUAUACAACCUACUACCUCA | 0.0318 ± 0.0077 | 0.0102 ± 0.0046 |
| GGAGACCUAACUAUUACAACCUACUACCUCA | 0.099 ± 0.023 | 0.0205 ± 0.0091 |
| GGAGACCAUACUAUAUCAACCUACUACCUCA | 0.0898 ± 0.011 | 0.0136 ± 0.0068 |
| GGAGAGGAUACUAUACAAGCUUCUACCUCA | 0.0253 ± 0.0037 | 0.0045 ± 0.0024 |
| GGAGACGAUACUAUACAACGUACUACCACA | 0.0317 ± 0.0055 | 0.0042 ± 0.0021 |

| Sequence | pre-steady-state target cleavage rate [1] | pre-steady-state target cleavage rate [2] |
| --- | --- | --- |
| GGAGAGGAUAGUAUACAACCUACUAGCUCA | 0.00705 ± 0.0035 | 0.00348 ± 0.0023 |
| GGAGUGGAUAGUAUACUACCUACUACCUCA | 0.113 ± 0.0097 | 0.00287 ± 0.0021 |
| GGAGUGGAUACUAUAACAACCUACUACCUCA | 0.171 ± 0.0095 | 0.0556 ± 0.021 |
| GGAGUGAAUACUAUACAACCUACUACCUCA | 0.175 ± 0.009 | 0.102 ± 0.037 |
| GGAGACGAGUACUAUACAACCUACUACCUCA | 0.176 ± 0.014 | 0.0147 ± 0.0053 |
| GGAGUGGAUACUAUACAACCUACUACCUAA | 0.105 ± 0.014 | 0.151 ± 0.054 |
| GGAGACCAUACUAUACAACCUACUUGGAGA [g7:g23:cont:t1A] | 0.00469 ± 0.0036 | 0.00547 ± 0.0034 |
| GGAGUGGAUACUAUUCAACCAACUACCUCA | 0.0045 ± 0.002 | 0.00404 ± 0.0021 |
| GGAGUGGAUACUAUACAUCCUACUACCACA | 0.108 ± 0.014 | 0.00415 ± 0.0017 |
| GGAGACCAUACUAUACAACCUUCUACCUCA | 0.00761 ± 0.0026 | 0.00625 ± 0.0028 |
| GGAGUGGAUUCUAUACUACCUACUACCUCA | 0.155 ± 0.0078 | 0.00505 ± 0.0034 |
| GGAGACCAAACUAUACAACCUAGUACCUCA | 0.0169 ± 0.0096 | 0.00518 ± 0.0029 |
| GGAGACGAUACUAUACAAGCUACUAGCUCA | 0.0998 ± 0.024 | 0.00375 ± 0.0019 |
| GGAGACCUAACUAAUACAACCUACUACCUCA | 0.103 ± 0.025 | 0.0103 ± 0.0044 |
| GGAGACGUAACUAUACAACCUACUACCUCA | 0.166 ± 0.018 | 0.0248 ± 0.0098 |
| GGAGAGAAUACUAUACAACCUACUACCUCA | 0.177 ± 0.01 | 0.0106 ± 0.0053 |
| GGAGUGGAUACUAUACAACCUACUACCAUCA | 0.0921 ± 0.013 | 0.00588 ± 0.0026 |
| GGAGACCAUGCUAUACAACCUACUACCUCA | 0.145 ± 0.023 | 0.00746 ± 0.0043 |
| GGAGACCAUACUAUACUACGUACUACCUCA | 0.0334 ± 0.0056 | 0.00415 ± 0.0028 |
| GGAGUGGAUUCUAUACAUCCUACUACCUCA | 0.299 ± 0.013 | 0.00479 ± 0.0026 |
